KB-V1 MDR tox: kills drug-selected multidrug resistant KB-V1 cells; Potency, µM (series often up to 46.1 µM), most hits filed as cytotoxic; AID 1347076; 400,000 tested, 3.4% active; KB-V1 MDR cells viability, CellTiter-Glo, 72 h; also: nearly all actives have a fitted effect of over 60% in size
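In this primary screen, KB-V1 cells overexpressing P-gp are incubated with library compounds (lowest to highest concentration) for 72 h at 37 degrees C before a luminescent ATP viability read.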
SW480 rerep: inducers of DNA re-replication in SW480 colon cancer cells; SW480 DNA re-replication, Hoechst DNA content imaging, 48 h; Potency, µM (highest dose often 46.1 µM), most hits filed as activators; 340,000 tested, 1.8% active; AID 624297; also: nearly all actives have a fitted effect of over 55% in size
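SW480 cells exposed to compounds for 48 hr at 37 C, 5% CO2, then Hoechst-stained 40 min. Nuclear DNA content imaged by fluorescence scanning (405 nm excitation, 500-530 nm emission); re-replication scored as increased high-intensity nuclei.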
MCF10A rerep: induces DNA re-replication in MCF 10a normal breast cells | AID 624296 | MCF 10A DNA re-replication, Hoechst nuclear intensity, 48 h | Potency, µM (highest dose often 46.1 µM), hits mostly activators | 350,000 tested, 2.9% active; also: nearly all actives have a fitted effect of over 50% in size
KB-3-1 cytotox: kills parental KB-3-1 adenocarcinoma cells; KB-3-1 viability, CellTiter-Glo ATP luminescence, 72 h; Potency, µM (doses to about 46.1 µM), actives largely listed as cytotoxic; 400,000 tested, 1.4% active; AID 1347075; also: nearly all actives have a fitted effect of over 60% in size
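Cytotoxicity measured as CellTiter-Glo luminescence after 72 h at 37 C. Compound titrations were pinned onto drug-naive KB-3-1 parental adenocarcinoma cells grown in DMEM with 10% FBS, and normalized data fitted to concentration-response curves.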
ELG1 DNA repair: ELG1-dependent DNA repair inhibition; Potency, µM (doses to about 46.1 µM), actives largely listed as inhibitors; AID 504467; 330,000 tested, 2.3% active; HEK293T ELG1-luciferase reporter, luminescence, 16 h; DNA damage induced by 5-fluorouridine; also: nearly all actives have a fitted effect of over 55% in size
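DMSO vehicle served as the neutral condition. Each well held 2,000 cells given 5-fluorouridine plus compound; after 16 hr at 37 °C/5% CO2, ONE-Glo was added and luciferase measured 30 min later.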
Of the large screens only hits and unclear results are named; the others gave an inactive call. An excerpt weighted towards active compounds, which were near 8.1% of everything screened. Calls follow the shape of the dose curve; as a rule, active = well fitted curve in the direction sought with a large enough effect; inconclusive = small, poorly fitted or top-dose-only effect, or another doubt; inactive = no such curve, though single readings can be large; an effect the other way counts as inactive or inconclusive.

C/C(=N/NC(=O)c1ccc(Cl)s1)c1ccc(NC(=O)COc2ccc(Cl)cc2)cc1	KB-V1 MDR tox inconclusive, SW480 rerep inconclusive, MCF10A rerep inconclusive, KB-3-1 cytotox inconclusive
NNC(=O)c1[nH]c2ccc(Cl)cc2c1-c1ccccc1	KB-V1 MDR tox inconclusive, SW480 rerep inconclusive, MCF10A rerep 9.2µM, KB-3-1 cytotox inconclusive, ELG1 DNA repair 16.4µM
O=C(OCc1ccccn1)C1CCN(C(=O)c2ccc(Cl)cc2)CC1	none
CC(NC(=O)CN1C(=O)NC2(CCCCCCC2)C1=O)c1ccccc1 (configuration not stated)	KB-V1 MDR tox 23µM
CCCCNc1c(-c2ccc(Sc3ccc(OC)cc3)cc2)nc2cc(C)ccn12	SW480 rerep inconclusive, MCF10A rerep 23µM, KB-3-1 cytotox inconclusive, ELG1 DNA repair inconclusive
COC(=O)C1=C(C)N(Cc2cccnc2)C(=O)/C1=C\c1cccs1	none (no result: KB-V1 MDR tox, SW480 rerep, MCF10A rerep, KB-3-1 cytotox)
C/C(=N/NC(=O)c1cccs1)c1ccc(NC(=O)COc2ccc(Cl)cc2Cl)cc1	SW480 rerep 9.2µM, MCF10A rerep 6.5µM, ELG1 DNA repair inconclusive
COc1ccc(/C=N/NC(=O)c2sc3nc(C)cc(C)c3c2N)cc1	SW480 rerep inconclusive, MCF10A rerep 5.8µM
COc1ccc2[nH]c3c(c2c1)CCN1C(=O)C(CC(=O)NCCN2CCOCC2)C[C@H](C(=O)N(C(C)C)C(C)C)[C@@]31C (some centres not stated)	none
COc1ccc(OC)c(NC(=O)N2CCC(N3CCN(Cc4ccc(F)cc4)C(=O)C3=O)CC2)c1	none (no result: SW480 rerep, MCF10A rerep, ELG1 DNA repair)
CC(=O)c1c(C)[nH]c(C(=O)CN2CCN(S(=O)(=O)c3ccccc3F)CC2)c1C	KB-V1 MDR tox inconclusive, ELG1 DNA repair 11.6µM
Cc1nnc(N2C(=O)C(=O)/C(=C(/O)c3ccc4c(c3)OCCO4)C2c2cccc([N+](=O)[O-])c2)s1 (configuration not stated)	none (no result: SW480 rerep, MCF10A rerep, ELG1 DNA repair)
O=C1NCC(O)=C1C=NC12CC3CC(CC(C3)C1)C2	SW480 rerep inconclusive, MCF10A rerep 15µM, ELG1 DNA repair inconclusive
COc1ccccc1/C=C/C=N\N1CCN(Cc2ccccc2Cl)CC1	KB-V1 MDR tox 16µM, MCF10A rerep inconclusive
COc1ccc(S(=O)(=O)N2CCC(C(=O)NCCc3ccccc3)CC2)cc1OC	none
C=CCOC(=O)C(C#N)c1nc2ccccc2nc1N1CCN(c2ccccc2OC)CC1 (configuration not stated)	MCF10A rerep inconclusive, ELG1 DNA repair 13µM
COc1ccc(N2CCN(Cc3nc4c(c(=O)n(C)c(=O)n4C)n3C(C)C(C)=O)CC2)cc1 (configuration not stated)	MCF10A rerep inconclusive
CCCCCOC(=O)C1=C(C)Nc2nnnn2C1c1ccccc1Cl (configuration not stated)	KB-V1 MDR tox 20.6µM, MCF10A rerep inconclusive, ELG1 DNA repair inconclusive
COc1ccc(C(=O)Nc2ccc(N3CCCC3)cc2)cc1OC	MCF10A rerep inconclusive, KB-3-1 cytotox inconclusive, ELG1 DNA repair inconclusive
COc1cc(NC(=S)N2CCN(S(=O)(=O)c3ccccc3)CC2)cc(OC)c1	none
O=C1c2cccc3cccc(c23)C(=O)N1CC1CCN(CC(O)COc2ccc3ccccc3c2)CC1 (configuration not stated)	SW480 rerep inconclusive, MCF10A rerep inconclusive, KB-3-1 cytotox inconclusive, ELG1 DNA repair inconclusive
COCCNc1ncnc2c1[nH]c1ccccc12	ELG1 DNA repair 15µM
CCOC(=O)Cc1csc(NC(=O)COc2ccc(N(C)S(=O)(=O)c3ccc(C)cc3)cc2)n1	ELG1 DNA repair 18µM
Cn1c(=O)c2c(nc(NCc3ccccc3)n2Cc2ccc(Cl)c(Cl)c2)n(C)c1=O	KB-V1 MDR tox 18.4µM, KB-3-1 cytotox inconclusive (no result: SW480 rerep, MCF10A rerep, ELG1 DNA repair)
CC(/C=C/c1ccccc1)=N\NC(N)=S	KB-V1 MDR tox 18µM, KB-3-1 cytotox inconclusive, ELG1 DNA repair inconclusive
Nc1c(C(=O)Nc2ccc(F)c(F)c2)sc2nc(-c3ccncc3)ccc12	none (no result: SW480 rerep, MCF10A rerep, ELG1 DNA repair)
O=C(NCC1CCCCC1)C1CCN(C(=O)NC2CCCCC2)CC1	KB-V1 MDR tox 16µM
CCOC(=O)CSc1nnc2n(Cc3ccccc3)c(=O)c3c4c(sc3n12)CCC4	none
Cc1ccc(NC(=O)N[C@H](C(=O)O)C(C)C)c(C)c1	none
O=C1CC(Cc2ccccc2)C(=O)N1c1ncccn1 (configuration not stated)	ELG1 DNA repair inconclusive
COc1cc([N+](=O)[O-])cc(/C=N/NC(=O)C(C)Nc2cccc(C)c2)c1O (configuration not stated)	KB-V1 MDR tox inconclusive, MCF10A rerep inconclusive, KB-3-1 cytotox inconclusive (no result: SW480 rerep)
C=CCN(c1ccc(C(=O)Nc2ccc3c(c2)OCO3)cc1)S(C)(=O)=O	ELG1 DNA repair 13µM
CN1CCN(c2nc(-c3cccnc3)nc3scc(-c4ccccc4)c23)CC1	SW480 rerep inconclusive, MCF10A rerep 18.4µM
O=C(/C=C/c1ccc(O)cc1)c1ccc(NC2=C(N3CCCCC3)C(=O)c3ccccc3C2=O)cc1	KB-V1 MDR tox inconclusive, SW480 rerep inconclusive, MCF10A rerep 6.5µM, KB-3-1 cytotox 2.1µM
CCCN1C(=O)/C(=N\OCC(=O)NCC(F)(F)F)c2ccccc21	none
CN(C)S(=O)(=O)c1ccc(C(=O)N2CCN=C2SCc2ccccc2)cc1	none
O=C(COC(=O)c1ccc(F)c(S(=O)(=O)N2CCOCC2)c1)NCc1ccco1	KB-3-1 cytotox inconclusive
Cc1cc(=O)oc2c1ccc1oc(/C(=N/O)c3ccccc3)c(C)c12	KB-V1 MDR tox 21µM, MCF10A rerep inconclusive, KB-3-1 cytotox inconclusive, ELG1 DNA repair 16µM
CCOc1ccc(C(=O)NC(=S)Nc2cccc(S(=O)(=O)NC3=NCCC3)c2)cc1	KB-V1 MDR tox 7.3µM, SW480 rerep inconclusive, MCF10A rerep 2.6µM, KB-3-1 cytotox 2.3µM
Cc1cccc(NC(=O)COC(=O)c2cc3ccccc3oc2=O)c1	SW480 rerep 21µM, MCF10A rerep 0.65µM
O=C(Nc1cccc(C(=O)Nc2cccc(C(F)(F)F)c2)c1)c1ccc(=O)[nH]c1	none
CC(NC(=S)Nc1ccc(OC(F)F)c(Cl)c1)C(C)(C)C (configuration not stated)	KB-V1 MDR tox inconclusive, KB-3-1 cytotox inconclusive, ELG1 DNA repair inconclusive
COc1cc(COc2ccc(S(=O)(=O)N3CCOCC3)cc2[N+](=O)[O-])ccc1OC(F)F	MCF10A rerep inconclusive (no result: ELG1 DNA repair)
CCOc1ccc(C(=O)Nc2ccc(NC(=O)c3ccccc3)cc2)cc1Br	none
CN1CCN(CCCN2c3ccccc3Sc3ccc(S(=O)(=O)N(C)C)cc32)CC1	KB-V1 MDR tox 20.6µM, MCF10A rerep inconclusive
CC(NC(=O)CN1C(=O)NC2(CCCCC2)C1=O)c1ccc(S(N)(=O)=O)cc1 (configuration not stated)	SW480 rerep 6.5µM, MCF10A rerep inconclusive (no result: ELG1 DNA repair)
COc1cccc(-c2cnc3c(NC=O)cc(-c4ccc(OC)cc4OC)cn23)c1	KB-V1 MDR tox inconclusive, KB-3-1 cytotox 0.21µM (no result: SW480 rerep, MCF10A rerep, ELG1 DNA repair)
Oc1ccc(Br)cc1C=Nc1ccc(Cl)cc1	ELG1 DNA repair inconclusive
CCOC(=O)c1c(C)[nH]c(C(=O)COC(=O)c2oc3ccccc3c2C)c1C	KB-3-1 cytotox inconclusive

Screens as filed in PubChem.
